The source of these data is PubChem BioAssay AID1985 (Southern Research Specialized Biocontainment Screening …, 2009).

SMILES strings stand for the structures. Out of some 2,300 compounds screened, about 1,000 (43%) were called active. The rule behind the calls is not given here. So high a share suggests a set chosen from earlier hits. This is one part of the list. Results with a measured potency or affinity are listed apart.

The nature of the test: modified counter assay using GFP fluorescence, PhoP regulon inhibitor project, dose response (AID 1985). As to conditions: S. Typhi, 4 h; series mostly up to 150 µM.
On to `CC(c1cccnc1)N(CCN(C)C)C(=O)Nc1ccc(Cl)c(Cl)c1` (stereo not given), for which the outcome was inactive.

On to `CN(CCOc1ccc(Cl)cc1)CC(O)c1ccccc1` (stereo not given), for which the result was inactive.

Regarding `CC(C)CNC(CC(=O)O)c1ccccc1` (stereo not given), the result was inactive.

For the compound `CCS(=O)(=O)N1CCC(C(=O)NCc2cc(OC)ccc2OC)CC1`, the result was inactive.

Take `O=[N+]([O-])c1ccc(CN2CCSCC2)cc1`: the compound was called inactive.

On to `CNC(CC(=O)c1ccc([N+](=O)[O-])cc1)C(Cl)(Cl)Cl` (stereo not given), for which the compound was called inactive.

For `COc1ccc(Cl)cc1NC(=O)CN(C)CC(=O)Nc1ccccc1C(F)(F)F`, the result was inactive.

Turning to `Cn1nnnc1SCc1nnc(-c2ccccc2Br)o1`, the compound was classed as inactive.

On to `O=C(Nc1ccc(Cl)cc1)N1CCOC12CCC1(CC2)OCCO1`, for which the compound was called inactive.

In the case of `Cc1cc(=O)oc2cc(OCC(=O)NC3CCCC3)ccc12`, the compound was classed as inactive.

In the case of `Cc1ccc(CSc2nc3c(c(=O)[nH]2)CCC3)cc1`, the outcome was inactive.

On to `Cc1cccc(Nc2c3c(nc4ccccc24)CCC3)c1`, for which the compound was called inactive.

Turning to `COc1ccc(Nc2c3c(nc4ccccc24)CCC3)cc1`, the call was inactive.

`FC(F)(F)c1ccccc1NC1=NCCC1`: the compound was called inactive.

Regarding `CCCCNCCCOc1cccc(Cl)c1Cl`, the outcome was inactive.

On to `COc1ccccc1/C=N/N1C(=O)c2cccc3cccc(c23)C1=O`, for which the compound was classed as inactive.

`O=C(NC(=S)Nc1ccc(S(=O)(=O)Nc2nccs2)cc1)c1cccnc1`: the compound was classed as inactive.

Turning to `C=CCSc1nnc(NC(=O)CSc2nc3ccccc3o2)s1`, the compound was called inactive.

Turning to `CCOC(=O)c1nc2cc3n(c(CC(C)C)c-2c1C)CC(C)=C3C`, the call was inactive.

As to `NS(=O)(=O)c1ccc(CCNC(=O)C(=O)C2C(=O)Nc3ccccc32)cc1` (stereo not given), the outcome was inactive.

On to `COc1ccccc1-c1cc2nc(C)c(CCC(=O)NC(C)CCc3ccco3)c(C)n2n1` (stereo not given), for which the compound was called inactive.

As to `CC(C)C(=O)Nc1ccccc1-c1nc2ccccc2[nH]c1=O`, the outcome was inactive.

On to `COc1cccc(NC(=O)CN(C)C(C)C(=O)Nc2ccc(S(=O)(=O)N3CCOCC3)cc2)c1` (stereo not given), for which the compound was called inactive.

Turning to `COc1ccc(N(C(=O)c2cccnc2)S(=O)(=O)c2ccc(F)cc2)cc1`, the result was inactive.

On to `O=C(Nc1ccc(S(=O)(=O)N2CCCC2)cc1)c1cccnc1`, for which the compound was classed as inactive.

Regarding `CCOC(=O)C(O)(NC(=O)c1cccnc1)C(F)(F)F` (stereo not given), the compound was called inactive.

Turning to `N/C(=N\OC(=O)C(c1ccccc1)c1ccccc1)c1ccncc1`, the outcome was inactive.

As to `N/C(=N\OC(=O)COc1ccc2ccccc2c1)c1ccccn1`, the outcome was inactive.

Take `O=C1CCCC2=C1C(c1ccncc1)Nc1ccccc1N2` (stereo not given): the outcome was inactive.

In the case of `COCCNC(=O)Cn1cnc2c1c(=O)n(C)c(=O)n2C`, the outcome was inactive.

On to `c1ccc2sc(N3CN(CCN4CCOCC4)CN(c4nc5ccccc5s4)C3)nc2c1`, for which the compound was called inactive.

Take `CC1CCN(c2nc3ccc(C(=O)NCCCN4CCCCC4)cc3s2)CC1`: the compound was called inactive.

As to `CN1CCN(c2ccccc2NC(=O)c2sc3ccccc3c2Cl)CC1`, the compound was called inactive.

As for `COc1ccc2sc(N(CCCN(C)C)C(=O)c3ccc(S(=O)(=O)N4CCc5ccccc5C4)cc3)nc2c1`, the result was inactive.

Consider `CN(C)CCOC(=O)c1sc2ccccc2c1Cl`, for which the compound was called inactive.
